Pf growth 96h: Primary qHTS for delayed death inhibitors of the malarial parasite plastid, 96 hour incubation; Potency, µM (doses to about 28.7 µM), for inactives: at the highest dose activity change, negative = inhibition, most hits filed as inhibitors; P. falciparum luciferase reporter growth, 96 h; AID 504834, 2011; hit rate 6.9% among 320,000; note: potency is the fitted concentration of half-maximal effect; % is set by controls: 0 for no effect and ±100 for the full control effect
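Plates of compound plus infected erythrocytes (2% hematocrit, 0.05% parasitemia final) incubate 96 hours, 37 C, 5% CO2. Detection reagent added; reduced luminescence from the parasites' luciferase reporter flags inhibition.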
SARS PLpro yeast: qHTS of Yeast-based Assay for SARS-CoV PLP. AID 485353, 2010. S. cerevisiae expressing SARS-CoV PLpro, growth rescue. hit rate 0.19% among 330,000. Potency, µM (doses to about 32.9 µM), without a hit: at the top dose activity, positive = growth rescue, most hits filed as activators; calls by dose curve; note: potency is the fitted concentration of half-maximal effect; 0% is about no effect; nearly all actives have a fitted effect of over 55% in size
CHX counter: Cycloheximide Counterscreen for Small Molecule Inhibitors of Shiga Toxin. AID 2314, 2010. max response, %. cell reporter, cycloheximide protein synthesis inhibition counterscreen. hit rate 12% among 300,000; in the data active = max response mostly above about 13%, no sharp cut-off; inactive = mostly below about 14%; note: read at 38.3 µM for the half of the compounds with a filed dose; 0% is about no effect
AMA1-RON2 inh: qHTS for Inhibitors of AMA1-RON; Towards Development of Antimalarial Drug Lead: Primary Screen. Plasmodium falciparum AMA1 (3D7) - RON2 peptide interaction. Potency, µM (highest dose often 58.2 µM), for the others: at the top dose activity change, negative = inhibition, most hits filed as inhibitors. AlphaScreen AMA1-biotinylated RON2 peptide binding. hit rate 0.2% among 360,000;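 note: potency is the fitted concentration of half-maximal effect; 0% = vehicle wells and -100% = peptide control; nearly all actives have a fitted effect of over 45% in size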
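AMA1 (3D7) with his tag at 25 nM final met compounds first, then biotinylated RON2 peptide at 25 nM; detection used donor plus acceptor beads, 10 µg/mL apiece, read by AlphaScreen after 30 min at room temperature.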
Pf growth 48h: Primary qHTS for delayed death inhibitors of the malarial parasite plastid, 48 hour incubation. P. falciparum luciferase growth in erythrocytes, 48 h. Potency, µM (top dose mostly 28.7 µM), without a hit: top-dose activity change, negative = inhibition, most hits filed as inhibitors. AID 504832, 2011. hit rate 5.9% among 310,000; note: potency is the fitted concentration of half-maximal effect; % is set by controls: 0 for no effect and ±100 for the full control effect
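Luminescence readout; reporter = integrated firefly luciferase in P. falciparum. RBC culture at 2% hematocrit, 0.1% parasitemia final, 37 C/5% CO2; decreased signal taken as growth inhibition.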
Shiga toxin inh: A qHTS for Small Molecule Inhibitors of Shiga Toxin; Vero cells, Shiga toxin protein synthesis inhibition reporter; inhibition, % at 38.7 µM; hit rate 9.2% among 290,000; in the data active = inhibition mostly above about 28%, no sharp cut-off; inactive = mostly below about 43%; note: 0% is about no effect
Starred values were filed as active, the others as inactive; [ ] = another dose, or the depositor's remark. Most compounds without a hit are left out; they make up all but 19% or so of the library. Unless noted, calls come from the whole dose curve; as a rule, active = well fitted curve in the direction sought with a large enough effect; inconclusive = small, poorly fitted or top-dose-only effect, or another doubt; inactive = no such curve, though single readings can be large; an effect the other way counts as inactive or inconclusive.

Screening O=C(Nc1ccc(N2CCCC2)cc1)C(Cl)c1ccccc1 (stereo not drawn) returned Pf growth 96h 67.2%, SARS PLpro yeast inconclusive, CHX counter 31.7*, AMA1-RON2 inh inconclusive, Pf growth 48h inconclusive and Shiga toxin inh 70.4*.
For Cc1[nH]c2ccccc2c1C(=O)C(=O)Nc1ccc2c(c1)OCCO2 the results were Pf growth 96h -22.9%, SARS PLpro yeast 3.5%, CHX counter 34.2*, AMA1-RON2 inh 4.5%, Pf growth 48h -29.1% and Shiga toxin inh 95.8*.
`Nc1nc2ccc(NC(=O)c3ccco3)cc2s1` gave Pf growth 96h 58.9%, SARS PLpro yeast -3.4%, CHX counter 50.8*, AMA1-RON2 inh 10.0%, Pf growth 48h 103.5% and Shiga toxin inh 107.0*.
For CC(=O)NC(=S)Nc1ccc(NC(=O)c2cccs2)cc1 the results were Pf growth 96h 0.0%, SARS PLpro yeast -15.9%, CHX counter 27.9*, AMA1-RON2 inh -12.4%, Pf growth 48h inconclusive and Shiga toxin inh 32.0*.
`COc1ccc2c(c1)cc(C(O)c1ccccn1)n2S(=O)(=O)c1ccccc1` (stereo not drawn) gave Pf growth 96h 5.4%, SARS PLpro yeast -34.4%, CHX counter 19.4*, AMA1-RON2 inh 44.1%, Pf growth 48h 9.8% and Shiga toxin inh 41.0*.
Screening Cc1cc(C)c2nc3s/c(=C/c4ccccc4)c(=O)n3c2c1 returned Pf growth 96h 8.8%, SARS PLpro yeast 7.2%, CHX counter 15.4 and Shiga toxin inh 1.8.
`CCCC(C)C(=O)Nc1nc(C)c(-c2csc(Nc3cc(OC)ccc3OC)n2)s1` (stereo not drawn) gave Pf growth 96h 9.28µM*, SARS PLpro yeast 1.7%, CHX counter -3.6, AMA1-RON2 inh 0.0%, Pf growth 48h 6.57µM* and Shiga toxin inh -3.8.
O=S(=O)(Nc1cc(Cl)cc(Cl)c1)N1CCOCC1 was read as Pf growth 96h 2.7%, SARS PLpro yeast 0.7%, CHX counter 3.6, AMA1-RON2 inh -6.8%, Pf growth 48h 4.2% and Shiga toxin inh -6.4.
For NC(=S)N/N=C/c1ccc(-c2cc(Cl)cc(Cl)c2)o1 the results were CHX counter 11.5, AMA1-RON2 inh -9.8%, Pf growth 48h inconclusive and Shiga toxin inh -9.3.
Screening O=S(=O)(c1cccc(F)c1)N1CCN(C(=S)NCC2CCCO2)CC1 (stereo not drawn) returned Pf growth 96h inconclusive, SARS PLpro yeast 7.4%, CHX counter -3.1, AMA1-RON2 inh 1.6%, Pf growth 48h inconclusive and Shiga toxin inh -5.1.
For CC(C)CC(=O)NC(c1cccs1)c1ccc2cccnc2c1O (stereo not drawn) the results were Pf growth 96h 403.9%, SARS PLpro yeast -0.7%, CHX counter -2.1, AMA1-RON2 inh -39.1%, Pf growth 48h inconclusive and Shiga toxin inh -4.8.
Screening O=C(/C=C/c1cccs1)NC(=S)Nc1ccccc1 returned Pf growth 96h -13.1%, SARS PLpro yeast -0.1%, CHX counter 32.5*, AMA1-RON2 inh 5.0%, Pf growth 48h 14.0% and Shiga toxin inh 122.6*.
O=C(NNC(=O)c1ccncc1)c1ccccc1 was read as Pf growth 96h inconclusive, SARS PLpro yeast -0.4%, CHX counter -3.5, AMA1-RON2 inh 4.5%, Pf growth 48h 11.3%[0.00184 µM] and Shiga toxin inh -6.3.
Screening O=C(Nc1ccccc1-c1ccccc1)C1CCC1 returned Pf growth 96h 75.3%, SARS PLpro yeast -0.1%, CHX counter 26.3*, AMA1-RON2 inh 8.2%, Pf growth 48h 21.6%[1.15 µM] and Shiga toxin inh 53.4.
COc1ccc(C(C)=O)cc1CSc1nc2ccccc2c(=O)n1-c1ccccc1C was read as Pf growth 96h 2.33µM*, SARS PLpro yeast -23.3%, CHX counter -4.1, AMA1-RON2 inh -12.0%, Pf growth 48h 11.7µM* and Shiga toxin inh -3.0.
Cn1nnnc1Sc1ncnc2scc(-c3ccc4c(c3)OCO4)c12 was read as SARS PLpro yeast -2.7%.
For O=C(Nc1cccc(Cl)c1)OCc1cnc(Cl)s1 the results were SARS PLpro yeast -20.2%, CHX counter 14.1*, AMA1-RON2 inh 14.1%, Pf growth 48h 17.8% and Shiga toxin inh 31.2.
`COC(=O)[C@]12CCCCC=C1N(Cc1ccc(Cl)cc1Cl)C(=O)[C@H](CC(=O)N1CCOCC1)C2` gave AMA1-RON2 inh -4.7%.
C[C@@H]1CN([C@@H](C)CO)C(=O)c2cc(Br)cnc2O[C@H]1CN(C)C(=O)Nc1ccc(F)cc1 was read as AMA1-RON2 inh 9.0%.
CCOc1cc(/C=N/Nc2ccccc2Cl)ccc1OCC(=O)O was read as Pf growth 96h 41.1%, SARS PLpro yeast -6.0%, CHX counter 14.5, AMA1-RON2 inh -0.2%, Pf growth 48h 0.0% and Shiga toxin inh 8.9.
Screening COC(=O)c1ccc(C(=O)N2CCCC(CNC(=O)c3ccccc3Cl)C2)cc1 (stereo not drawn) returned Pf growth 96h 1.2%, SARS PLpro yeast 0.6%, CHX counter 13.3*, AMA1-RON2 inh 12.3%, Pf growth 48h 36.3% and Shiga toxin inh 69.2.
Screening COC(=O)CCCCCN1C(=O)NC(C2CC2)C(C(=O)OCc2ccccc2)=C1C (stereo not drawn) returned AMA1-RON2 inh -9.0%.
Screening CCOC(=O)CSc1nc(C)cc(C)c1C(N)=O returned Pf growth 96h inconclusive, SARS PLpro yeast -3.0%, CHX counter -6.0, AMA1-RON2 inh 1.8%, Pf growth 48h 9.7% and Shiga toxin inh -12.7.
Screening N/C(=N\OC(=O)Oc1ccccc1)c1ccc(Br)cc1 returned Pf growth 96h 37.4%, SARS PLpro yeast 1.0%, CHX counter -4.0, AMA1-RON2 inh 2.3% and Shiga toxin inh -21.6.
Screening CCC(=O)Nc1nc2c(OC)ccc(OC)c2s1 returned Pf growth 96h -3.5%, SARS PLpro yeast -9.2%, CHX counter -7.6, AMA1-RON2 inh -0.4% and Shiga toxin inh -19.8.
CC1=C(C(=O)N2CCOCC2)CC(CC(=O)NC2CCCCC2)C(=O)N1Cc1ccccc1 (stereo not drawn) was read as AMA1-RON2 inh -7.6%.
CC1(CC(=O)N/N=C/c2cc([N+](=O)[O-])c(O)cc2O)OCCO1 was read as Pf growth 96h -6.2%, SARS PLpro yeast -1.9%, CHX counter 1.5, AMA1-RON2 inh 37.5%, Pf growth 48h -18.1% and Shiga toxin inh -10.1.
For CC1(C)Cc2c(C#N)c(N3CCN(C(=O)c4ccco4)CC3)nc(Cc3ccccc3)c2CO1 the results were Pf growth 96h 4.6%[5.75 µM], SARS PLpro yeast 5.4%, CHX counter -6.5, AMA1-RON2 inh -17.6%, Pf growth 48h 1.65µM* and Shiga toxin inh -17.3.

High-throughput results (PubChem BioAssay)
